Only some compounds are listed: those with a hit (about 3.3% of all), similar ones and a draw of the others.
Sm TGR block – S. mansoni TGR enzyme inhibition | Q962Y6 | purified TGR, DTNB reduction, TNB absorbance 405 nm | Potency, µM (doses to about 114 µM), hits mostly inhibitors | hit rate 3% among 360,000; note: nearly all actives have a fitted effect of over 60% in size
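Kinetic colorimetric format: TGR-catalysed, NADPH-driven DTNB reduction monitored via TNB absorbance. Enzyme dispensed at 20 nM; compound exposure 15 min at room temperature before reaction start.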
AmpC inh no detg – AmpC beta-lactamase inhibition without detergent; P00811; AmpC nitrocefin hydrolysis, absorbance 480 nm, 0.0001% Triton; Potency, µM (series often up to 57.1 µM), actives largely listed as inhibitors; hit rate 0.52% among 330,000; AID 485341; note: nearly all actives have a fitted effect of over 20% in size
Target sequence (P00811 whole entry, looked up): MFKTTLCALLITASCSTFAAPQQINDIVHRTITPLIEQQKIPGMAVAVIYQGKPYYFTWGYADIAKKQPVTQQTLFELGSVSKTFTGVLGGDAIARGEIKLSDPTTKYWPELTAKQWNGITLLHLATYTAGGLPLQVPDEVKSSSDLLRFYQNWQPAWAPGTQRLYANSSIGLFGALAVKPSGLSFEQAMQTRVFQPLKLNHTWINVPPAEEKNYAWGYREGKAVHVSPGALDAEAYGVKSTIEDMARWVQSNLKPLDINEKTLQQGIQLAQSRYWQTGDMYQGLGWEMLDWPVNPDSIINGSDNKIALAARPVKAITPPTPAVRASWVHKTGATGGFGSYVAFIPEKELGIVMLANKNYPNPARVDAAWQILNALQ
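20 mM phosphate pH 7.0 + 0.01% (detergent screen) or 0.0001% Triton X-100; 5.3 nM AmpC reagent; cpd preinc 15 min RT; nitrocefin (800 uM stock) to start; A480 q20 s × 4 min; Activity was normalised to no-enzyme and no-compound control wells.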
AmpC inh detg – blocks E. coli AmpC beta-lactamase in detergent assay. AmpC hydrolysis of nitrocefin, absorbance 480 nm, 0.01% Triton. Potency, µM (doses to about 114 µM), actives largely listed as inhibitors. hit rate 0.041% among 370,000. AID 485294; note: nearly all actives have a fitted effect of over 25% in size
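AmpC (5.3 nM in the dispensed reagent) in 20 mM phosphate pH 7.0 with 0.01% (detergent screen) or 0.0001% Triton X-100 was preincubated with compounds for 15 min at room temperature. Nitrocefin was then added from an 800 uM solution, and hydrolysis was followed at 480 nm.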
Large screens that a line does not name were inactive. Calls come from the whole dose curve; as a rule, active = well fitted curve in the direction sought with a large enough effect; inconclusive = small, poorly fitted or top-dose-only effect, or another doubt; inactive = no such curve, though single readings can be large; an effect the other way counts as inactive or inconclusive.

COc1ccc(-n2cnc3cc(C(=O)NCCC4=CCCCC4)ccc32)cc1	none (no result: AmpC inh no detg)
CC1(C)CC(=O)C(=CN2CCOCC2)C(=O)C1	Sm TGR block 7.1µM
Cc1cc(=O)n(CCO)c(O)c1C#N	none
Cc1ccc(C)c(NC(=O)CN2C(=O)c3cccc4cccc2c34)c1	none (no result: AmpC inh no detg)
COc1cc(C2C(C#N)=C(N)Oc3cc(C)n(Cc4ccccn4)c(=O)c32)cc2c1OCO2 (stereo not drawn)	none
Cc1ccc(CNC(=O)CCS(=O)(=O)c2cc3c(cc2Cl)NC(=O)CO3)o1	none
CN1/C(=C\C(=O)c2ccco2)C(C)(C)c2ccccc21	Sm TGR block 45µM
CC1CN(C(=O)c2ccc(COc3ccc(C(C)C)cc3)o2)CC(C)O1 (stereo not drawn)	Sm TGR block 40µM
Cc1cccc(N2CCN(c3ccc4cc(S(=O)(=O)N5CCC(C)CC5)ccc4n3)CC2C)c1 (stereo not drawn)	none (no result: AmpC inh no detg)
COc1ccc(-c2noc(CNC(=O)COc3cccc(C)c3C)n2)cc1	none (no result: AmpC inh no detg)
COc1ccc(NC(=O)CS(=O)(=O)c2ccc(C)cc2)c(OC)c1	none
CC(=O)c1cccc(NC(=S)Nc2cccc3ccccc23)c1	Sm TGR block inconclusive
Cc1ccccc1NC(=O)CSc1nc2nccnc2c(=O)n1CCc1c[nH]c2ccccc12	none (no result: AmpC inh no detg)
COc1ccc(S(=O)(=O)N2CCN(CC(=O)Nc3ccc(Cl)c(C(F)(F)F)c3)CC2)cc1	none (no result: AmpC inh no detg)
Cc1ccc(-c2nc3cnccn3c2Nc2c(C)cccc2C)o1	Sm TGR block 14µM
COc1ccc(NC(=O)Nc2sc3nc4n(c(=O)c3c2C)CCC(C)CC4)cc1OC (stereo not drawn)	Sm TGR block inconclusive (no result: AmpC inh no detg)
C/C(=N/O)c1cccc(N2Cc3ccccc3C2)c1	Sm TGR block 22µM
COc1cc(/C=C/c2nc(C#N)c(N3CCN(C)CC3)o2)cc(OC)c1OC	none (no result: AmpC inh no detg)
Cc1nn(C)c2c1c(-c1ccccc1)cc(=O)n2CC(=O)NC(C)c1ccccc1 (stereo not drawn)	none (no result: AmpC inh no detg)
Cc1cc(NC(=O)c2ccccc2)ncc1NC(=O)c1ccco1	Sm TGR block 22.4µM
CCOC(=O)N1CCN(C(=O)CSc2cc(C)nc3c(-c4ccccc4OC)c(C)nn23)CC1	none
CCC(C)Sc1cc(C)c(C#N)c2nc3ccccc3n12 (stereo not drawn)	none
O=C(Nc1ccc2nc(SCC(=O)N3CCOCC3)sc2c1)c1cccc(Br)c1	none (no result: AmpC inh no detg)
Cc1ccc(NC(=O)Cn2c(=O)n(CCCCC(=O)NCc3ccccc3Cl)c(=O)c3ccccc32)cc1C	none (no result: AmpC inh no detg)
Cc1ccc(C)c(Cn2c(=O)n(CCc3ccccc3)c(=O)c3c(C)c(C)sc32)c1	none (no result: AmpC inh no detg)
Cc1sc2ncn(CC(=O)N(C)c3ccc(C(C)C)cc3)c(=O)c2c1S(=O)(=O)N1CCC(C)CC1	none (no result: AmpC inh no detg)
CCOC(=O)c1ccc(NC(=O)C2CCN(S(=O)(=O)Cc3ccccc3)CC2)cc1	none (no result: AmpC inh no detg)
CCN(CC)CCCNC1=C(Cl)C(=O)c2ccccc2C1=O	Sm TGR block 35µM
O=C1CC(SCc2nc3ccccc3[nH]2)C(=O)N1c1ccc(Cl)cc1 (stereo not drawn)	Sm TGR block 25µM, AmpC inh detg inconclusive
CCN1CCN(c2cc3c(cc2F)c(=O)c(S(=O)(=O)c2ccc(OC)cc2)cn3CC)CC1	none (no result: AmpC inh no detg)
COc1cccc(N2CCN(C(=O)Cn3ncc4c(=O)oc5ccccc5c43)CC2)c1	none (no result: AmpC inh no detg)
O=C(CCCCCNC(=S)Nc1ccc(Cl)cc1)C[N+](=O)[O-]	AmpC inh no detg 20µM
O=C(CCS(=O)(=O)c1ccc(Br)cc1)Nc1ccccc1Cl	none
Cc1cc(/C=N/NC(=O)c2ccncc2)c(C)n1-c1ccccc1	AmpC inh detg inconclusive
O=C1NC(=Nc2ccccc2)S/C1=C\C=C\c1ccco1	Sm TGR block 11µM, AmpC inh no detg 14µM
COc1ccc(C2C=C(c3ccccc3)Nc3nc(CCCO)nn32)cc1 (stereo not drawn)	Sm TGR block 25µM
Cc1cccc(CCNC(=O)c2nn(C)c3c2CSc2ccccc2-3)c1	none (no result: AmpC inh no detg)
Cn1c(C(=O)N2CCN(Cc3ccccc3)CC2)cc2c(=O)n(C)c3ccccc3c21	Sm TGR block inconclusive
O=S(=O)(Cc1cnc(Cl)s1)c1ccccc1	none
Cc1nc2ccc(Cc3ccc4nc(C)[nH]c4c3)cc2[nH]1	none
Cc1cc(-c2ccc(S(=O)(=O)Nc3ccccc3F)s2)on1	none (no result: AmpC inh no detg)
COc1ccc(S(=O)(=O)Nc2cc3c(cc2NCc2ccccc2)n(C)c(=O)n3C)cc1	none (no result: AmpC inh no detg)
Cc1nn(Cc2ccccc2)c2c1C(c1ccco1)C(C#N)=C(N)O2 (stereo not drawn)	Sm TGR block 50µM
Cc1ccc2c(c1)CCCN2C(=O)c1ccoc1C	Sm TGR block 50µM, AmpC inh detg inconclusive
CCN1CCN(C(=O)c2ccc3c(c2)N(Cc2ccc(Cl)cc2)C(=O)c2ccccc2S3=O)CC1 (stereo not drawn)	none (no result: AmpC inh no detg)
COCCN(C(=O)CC1C(=O)NCCN1Cc1ccc(-c2ccccc2)cc1)C(C)C (stereo not drawn)	Sm TGR block 40µM
COc1nc(N)c(S(=O)(=O)c2ccccc2C)cc1C#N	AmpC inh no detg 0.16µM
CCOc1ccc(NC(=O)c2cnn3c2NC(C)=C(C(=O)Nc2ccc(Cl)cc2)C3c2ccc(OC)c(OC)c2)cc1 (stereo not drawn)	none (no result: AmpC inh no detg)
CN(C)c1ccc(CNS(=O)(=O)c2ccc3[nH]c4c(c3c2)CCCCC4)cc1	none (no result: AmpC inh no detg)
CC1CCN(C2=NC(=O)/C(=C/c3ccccc3F)S2)CC1	none
Cc1ccccc1-c1nc2cc(NC(=O)COc3ccc(F)cc3)ccc2o1	none (no result: AmpC inh no detg)
Cc1ccc(-c2nc3ncccn3c2NC2CCCC2)o1	none
COc1ccc(CNC(=O)c2sc3nc4n(c(=O)c3c2C)CCCCC4)cc1	Sm TGR block 8.91µM (no result: AmpC inh no detg)
COc1ccc(-c2noc(CN(C(=O)Cc3ccc(C)cc3)C(C)C)n2)cc1	none (no result: AmpC inh no detg)
COc1ccc(CN2CCNC(=O)C2CC(=O)NCCCn2cccn2)cc1C (stereo not drawn)	none
CCOc1ccc(C(=O)N2CCCCCC2)cc1	none
Cc1ccc(C(=O)O)cc1NC(=S)NC(=O)c1ccc(-c2ccc(Cl)cc2)o1	Sm TGR block 10µM
CC(=O)c1nn(-c2ccc(OC(F)(F)F)cc2)nc1Nc1ccc(Cl)cc1	none (no result: AmpC inh no detg)
Cc1ccc2c(c1)c1c3n2CCN(C(=O)CCl)C3CCC1 (stereo not drawn)	Sm TGR block 22µM
NS(=O)(=O)c1cccc(NC(=O)C2CC(=O)N(Cc3ccco3)C2)c1 (stereo not drawn)	Sm TGR block 50µM
Cc1ccc(-c2nc3ncccn3c2Nc2ccc3c(c2)OCO3)o1	Sm TGR block inconclusive
Cc1ccc(C)c(N2CCN(C(=O)c3cc4ccccc4oc3=O)CC2)c1	none
CCCCn1c(SCC(=O)N2CCCCC2)nc2cc(S(N)(=O)=O)ccc21	none

Bioassay records as filed in PubChem BioAssay.
